Measurements taken from PubChem BioAssay (Tox21).
Records with an inconclusive call do not appear. A call without a number means that no potency is given here. Activity calls are given as the source filed them. The call rests on the fitted dose curve; in most records, active means well fitted inhibition curve with a large enough effect in the repeat runs; inconclusive means weak or mixed curves; inactive means flat fitted curve, though single readings scatter.

Each compound was assayed against Voltage-gated inwardly rectifying potassium channel KCNH2 (Homo sapiens) (UniProt Q12809) (assay: Human Ether-a-go-go-Related Gene (hERG) channel small molecule antagonists: fluorescence cell-based qHTS assay (AID 1671200; further: nearly all actives have a fitted effect of over 50% in size)). Details: hERG-U2OS cells, FluxOR thallium flux fluorescence; series mostly up to 76.8 µM.
Source text: National Center for Advancing Translational Sciences [NCATS]
U.S. Environmental Protection Agency [EPA]
National Institutes of Environmental Health Sciences [NIEHS]
National Toxicology Program [NTP]
U.S. Food and Drug Administration [FDA]
Mutations in the hERG channel cause Long QT (LQT) syndrome. LQT syndrome is a cardiac disorder which can cause ventricle arrhythmia and sudden death. Additionally, compounds which block the hERG channel can cause acquired LQT syndrome. Several FDA approved drugs have been removed from the market due to their hERG blocking activity. A cell-based hERG channel inhibition assay can be used to screen chemical compounds that inhibit hERG channel. This assay measures hERG channel activity using thallium ions as surrogate ions to measure potassium into the cells.
Tox21 Assay Protocol Summary:
hERG-U2OS cells were resuspended in culture medium and dispensed into 1536-well, black wall/clear-bottom plates at 1000cells/well/3uL using a Multidrop Combi dispenser (Thermo Fisher, Waltham, MA). After plates were incubated at 37 C overnight, 3 uL of Loading Buffer provided by FluxOR II Potassium Ion Channel Assay kit (Thermo, Carlsbad, CA) was added to each well. The assay plates were then incubated at room temperature in the dark for 1h. […] After the assay plates were incubated at room temperature for 10 min, 1 uL of Stimulus Buffer provided by FluxOR II Potassium Ion Channel Assay kit was added into each well and fluorescence intensity (480nm excitation/540nm emission) was continuously measured for 2 min at 1 second intervals using a Functional Drug Screening System (FDSS) 7000EX kinetic plate reader (Hamamatsu, Japan).

Chain of Voltage-gated inwardly rectifying potassium channel KCNH2 (Homo sapiens) (Q12809 whole entry, looked up): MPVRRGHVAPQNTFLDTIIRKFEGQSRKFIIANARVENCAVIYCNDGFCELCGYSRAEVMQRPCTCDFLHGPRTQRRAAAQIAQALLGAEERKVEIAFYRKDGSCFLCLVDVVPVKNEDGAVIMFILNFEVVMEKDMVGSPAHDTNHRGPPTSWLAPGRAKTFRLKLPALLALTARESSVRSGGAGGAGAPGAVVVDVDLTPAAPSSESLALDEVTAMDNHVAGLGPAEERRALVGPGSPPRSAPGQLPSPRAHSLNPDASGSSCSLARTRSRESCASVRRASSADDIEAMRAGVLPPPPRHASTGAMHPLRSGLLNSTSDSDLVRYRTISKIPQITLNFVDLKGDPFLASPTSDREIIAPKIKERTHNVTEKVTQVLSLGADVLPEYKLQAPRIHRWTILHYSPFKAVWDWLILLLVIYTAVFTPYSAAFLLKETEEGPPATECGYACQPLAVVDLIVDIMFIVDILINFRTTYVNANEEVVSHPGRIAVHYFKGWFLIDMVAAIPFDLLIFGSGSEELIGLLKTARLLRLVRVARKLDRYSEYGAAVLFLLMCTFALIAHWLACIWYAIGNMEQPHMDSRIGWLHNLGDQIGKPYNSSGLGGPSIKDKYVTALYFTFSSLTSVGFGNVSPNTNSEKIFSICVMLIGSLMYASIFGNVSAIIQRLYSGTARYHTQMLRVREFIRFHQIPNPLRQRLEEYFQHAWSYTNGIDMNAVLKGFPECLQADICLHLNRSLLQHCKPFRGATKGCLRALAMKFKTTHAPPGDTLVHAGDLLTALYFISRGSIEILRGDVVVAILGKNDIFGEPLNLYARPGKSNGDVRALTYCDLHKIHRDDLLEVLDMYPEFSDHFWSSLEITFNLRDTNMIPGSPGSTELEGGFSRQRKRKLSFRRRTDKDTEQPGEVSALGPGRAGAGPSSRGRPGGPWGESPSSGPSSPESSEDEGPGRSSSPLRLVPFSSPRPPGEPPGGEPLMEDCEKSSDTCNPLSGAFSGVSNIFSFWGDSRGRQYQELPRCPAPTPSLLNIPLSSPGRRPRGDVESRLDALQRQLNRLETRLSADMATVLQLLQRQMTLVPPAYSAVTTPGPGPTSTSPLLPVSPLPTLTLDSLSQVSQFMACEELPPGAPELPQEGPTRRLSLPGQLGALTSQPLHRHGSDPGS

With `CCCC(=O)OCc1ccccc1` as the compound, how does the Potency read?
The Potency was “inactive”.

For `Clc1cccc(C(c2ccc3nc[nH]c3c2)n2ccnc2)c1` (stereo not given), which Potency is on record?
Its Potency is “inactive”.

How did the activity change, negative = inhibition turn out when `CC1=CC(=C(c2ccc(N)cc2)c2ccc(N)cc2)C=CC1=N` was run?
Its activity change, negative = inhibition is -5.88% [at 6.97 µM] (inactive).

For `Cc1c(Cl)cccc1Nc1ccccc1C(=O)O`, which Potency is on record?
The Potency was “inactive”.

How did the Potency turn out when `CC(=O)c1ccc(Cl)c(Cl)c1Cl` was run?
Its Potency is “inactive”.

For `O=C(O)CCc1nc2ccccc2[nH]1`, which Potency is on record?
Its Potency is “inactive”.

How did the Potency turn out when `Cc1cc(C)n(CO)n1` was run?
The Potency was “inactive”.

Which Potency does the source give for `CC(C(=O)O)c1ccc(/C=C2\CCCCC2=O)cc1` (stereo not given) here?
Its Potency is “inactive”.

`CC(=O)Nc1cccc(N)c1` was tested. Which Potency did it give?
The Potency was “inactive”.

For `OCCc1ccncc1`, which Potency is on record?
Its Potency is “inactive”.

Which Potency does the source give for `CCCCCCCCNC` here?
The Potency was “inactive”.

For `C/C=C1\[C@H]2C=C(C)C[C@]1(N)c1ccc(=O)[nH]c1C2`, which Potency is on record?
The Potency was “inactive”.

`CCCCOc1ccc(N)cc1` was tested. Which Potency did it give?
The Potency was “inactive”.

`Cc1cc(N)n(-c2ccccc2)n1` was tested. Which Potency did it give?
The Potency was “inactive”.

How did the Potency turn out when `CC(C)Oc1ccccc1O` was run?
The Potency was “inactive”.

Which Potency does the source give for `O=C(Nc1ccccc1)c1cc([N+](=O)[O-])ccc1Cl` here?
Its Potency is “inactive”.

How did the Potency turn out when `CC(C)(C)NCC(O)COc1ccc(NC(=O)NC2CCCCC2)cc1` (stereo not given) was run?
The Potency was “inactive”.

Which Potency does the source give for `OCCOc1cccc(OCCO)c1` here?
The Potency was “inactive”.

With `COc1cc(C)c(Cc2cnc(N)nc2N)cc1OC` as the compound, how does the Potency read?
Its Potency is “inactive”.

For `CCOC(OCC)OCC`, which Potency is on record?
Its Potency is “inactive”.

How did the Potency turn out when `CC(=O)OCC(=O)[C@@]1(O)CC[C@H]2[C@@H]3CCC4=CC(=O)C=C[C@]4(C)[C@@]3(F)[C@@H](O)C[C@@]21C` was run?
Its Potency is “inactive”.

`O=P(c1ccccc1)(c1ccccc1)c1ccccc1` was tested. Which Potency did it give?
The Potency was “inactive”.

How did the Potency turn out when `COc1ccc(/C=C/c2cc(OC)cc(=O)o2)cc1` was run?
The Potency was “inactive”.

With `C[C@]12CCC(=O)C=C1[C@@H]1C[C@@H]1[C@H]1[C@@H]3[C@@H]4C[C@@H]4[C@@]4(CCC(=O)O4)[C@@]3(C)CC[C@@H]12` as the compound, how does the Potency read?
Its Potency is “inactive”.

With `CC(C)=CCC/C(C)=C/C=N/O` as the compound, how does the Potency read?
Its Potency is “inactive”.

With `Cc1ccc2ccccc2c1[N+](=O)[O-]` as the compound, how does the Potency read?
Its Potency is “inactive”.

How did the activity change, negative = inhibition turn out when `CCCCCCCCCCCCCCCCCCCl` was run?
The activity change, negative = inhibition was 6.07% [at 6.97 µM] (inactive).

How did the Potency turn out when `COc1ccc(CN(CCN(C)C)c2ncccn2)cc1` was run?
Its Potency is “inactive”.

For `OCC(O)c1ccccc1` (stereo not given), which Potency is on record?
Its Potency is “inactive”.

How did the Potency turn out when `COC(=O)c1cc(Cl)ccc1[N+](=O)[O-]` was run?
The Potency was “inactive”.

For `CNc1ccccc1`, which Potency is on record?
The Potency was “inactive”.

Which Potency does the source give for `C/C(=C(\CCO)SS/C(CCO)=C(\C)N(C=O)Cc1cnc(C)nc1N)N(C=O)Cc1cnc(C)nc1N` here?
Its Potency is “inactive”.

`CC1(C)CC(O)CC(C)(C)N1[O]` was tested. Which Potency did it give?
The Potency was “inactive”.

How did the Potency turn out when `CC1(C)CC(=O)CC(C)(C)N1` was run?
Its Potency is “inactive”.

With `O=C(c1ccco1)N1CCNCC1` as the compound, how does the Potency read?
The Potency was “inactive”.

Which Potency does the source give for `O=C(C1CCCCC1)N1CC(=O)N2CCCc3ccccc3C2C1` (stereo not given) here?
Its Potency is “inactive”.

`Nc1ncnc2c1ncn2[C@@H]1O[C@H](CO)[C@@H](O)[C@H]1O` was tested. Which Potency did it give?
The Potency was “inactive”.

For `Sc1nc(S)nc(S)n1`, which Potency is on record?
The Potency was “inactive”.

Which Potency does the source give for `CCCc1ccc(OC)cc1` here?
Its Potency is “inactive”.

With `CC(C)=CCCC(C)C=O` (stereo not given) as the compound, how does the Potency read?
The Potency was “inactive”.
